# “And” between values parts separate entries of the source, which are not always exact repeats. Equal entries are not always repeated. Hit rate of the full screen: of about 5,500 compounds, about 2,000 (36%) were called active. Another 18% or so got no clear call; they are omitted. Some of the results follow. Unmarked numbers belong to inactive results. Rule as the data show it: active = normalized growth mostly below about 0.91 (no sharp cut-off); inconclusive = no clear call, values can overlap the other calls; inactive = mostly above about 0.92.
# Experiment: chemical genetic growth profiling, strain panel (AID 1159580);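 also: tested at 20 µM; growth read once vehicle control cultures reached saturation at 30 °C; 1 = growth at the plate median or of vehicle wells; lower values mean less growth of the strain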
# Conditions: S. cerevisiae deletion strains, growth OD
smiles,measurement,setting,value
N[C@H](Cc1cc(I)c(Oc2ccc(O)c(I)c2)c(I)c1)C(=O)O,normalized growth,"locus YAL013W, strain DEP1, active compounds read low",1.01
same,normalized growth,"locus YAL021C, strain ccr4, active compounds read low",1.03
same,normalized growth,"locus YAL026C, strain drs2, active compounds read low",0.982
same,normalized growth,"locus YAL030W, strain snc1, active compounds read low",1
same,normalized growth,"locus YBL061C, strain skt5, active compounds read low",0.994
same,normalized growth,"locus YBR009C, strain hhf1, active compounds read low",0.893 (active)
same,normalized growth,"locus YBR021W, strain FUR4, active compounds read low",0.989
same,normalized growth,"locus YBR023C, strain chs3, active compounds read low",0.986
same,normalized growth,"locus YBR171W, strain sec66, active compounds read low",0.996
same,normalized growth,"locus YBR229C, strain ROT2, active compounds read low",1
same,normalized growth,"locus YBR231C, strain swc5, active compounds read low",1
same,normalized growth,"locus YBR279W, strain paf1, active compounds read low",0.991
same,normalized growth,"locus YCL011C, strain gbp2, active compounds read low",1
same,normalized growth,"locus YCL016C, strain dcc1, active compounds read low",0.981
same,normalized growth,"locus YCL029C, strain bik1, active compounds read low",1.01
same,normalized growth,"locus YCL061C, strain MRC1, active compounds read low",0.987
same,normalized growth,"locus YCL069W, strain vba3, active compounds read low",1
same,normalized growth,"locus YCR088W, strain abp1, active compounds read low",1
same,normalized growth,"locus YDL005C, strain med2, active compounds read low",1
same,normalized growth,"locus YDL035C, strain GPR1, active compounds read low",0.992
same,normalized growth,"locus YDL040C, strain nat1, active compounds read low",1.01
same,normalized growth,"locus YDL074C, strain BRE1, active compounds read low",0.939
same,normalized growth,"locus YDL101C, strain DUN1, active compounds read low",0.998
same,normalized growth,"locus YDL134C, strain PPH21, active compounds read low",1
same,normalized growth,"locus YDL185W, strain tfp1, active compounds read low",0.996
same,normalized growth,"locus YDL192W, strain arf1, active compounds read low",0.987
same,normalized growth,"locus YDR001C, strain nth1, active compounds read low",1.01
same,normalized growth,"locus YDR069C, strain doa4, active compounds read low",0.992
same,normalized growth,"locus YDR101C, strain arx1, active compounds read low",0.974
same,normalized growth,"locus YDR137W, strain rgp1, active compounds read low",0.985
same,normalized growth,"locus YDR150W, strain NUM1, active compounds read low",1.05
same,normalized growth,"locus YDR159W, strain sac3, active compounds read low",0.978
same,normalized growth,"locus YDR162C, strain NBP2, active compounds read low",0.999
same,normalized growth,"locus YDR195W, strain ref2",1
same,normalized growth,"locus YDR297W, strain sur2, active compounds read low",0.996
same,normalized growth,"locus YDR318W, strain mcm21, active compounds read low",0.917 (active)
same,normalized growth,"locus YDR334W, strain swr1, active compounds read low",0.997
same,normalized growth,"locus YDR335W, strain msn5, active compounds read low",0.999
same,normalized growth,"locus YDR388W, active compounds read low",0.985
same,normalized growth,"locus YDR392W, strain spt3, active compounds read low",0.748
same,normalized growth,"locus YDR502C, strain sam2, active compounds read low",0.977
same,normalized growth,"locus YEL003W, strain gim4, active compounds read low",0.998
same,normalized growth,"locus YEL037C, strain rad23, active compounds read low",1
same,normalized growth,"locus YEL061C, strain CIN8 (second series), active compounds read low",1
same,normalized growth,"locus YEL061C, strain CIN8, active compounds read low",1.01
same,normalized growth,"locus YER015W, strain faa2, active compounds read low",1
same,normalized growth,"locus YER016W, strain bim1, active compounds read low",0.995
same,normalized growth,"locus YER110C, active compounds read low",1
same,normalized growth,"locus YER111C, strain swi4, active compounds read low",0.993
same,normalized growth,"locus YER155C, strain BEM2 (second series), active compounds read low",0.958
same,normalized growth,"locus YER155C, strain BEM2, active compounds read low",0.997
same,normalized growth,"locus YER167W, strain BCK2, active compounds read low",0.946
same,normalized growth,"locus YFR010W, strain ubp6, active compounds read low",0.997
same,normalized growth,"locus YGL078C, strain dbp3, active compounds read low",0.98
same,normalized growth,"locus YGL086W, strain mad1, active compounds read low",0.946
same,normalized growth,"locus YGL167C, strain pmr1, active compounds read low",1
same,normalized growth,"locus YGL173C, strain kem1, active compounds read low",0.952
same,normalized growth,"locus YGL227W, strain vid30, active compounds read low",0.993
same,normalized growth,"locus YGL240W, strain doc1, active compounds read low",0.973
same,normalized growth,"locus YGL248W, strain PDE1, active compounds read low",0.998
same,normalized growth,"locus YGL253W, strain hxk2, active compounds read low",0.981
same,normalized growth,"locus YGR078C, strain PAC10, active compounds read low",0.966
same,normalized growth,"locus YGR135W, strain pre9, active compounds read low",0.959
same,normalized growth,"locus YGR229C, strain SMI1, active compounds read low",0.981
same,normalized growth,"locus YGR252W, strain gcn5, active compounds read low",0.87
same,normalized growth,"locus YHR013C, strain ard1, active compounds read low",0.971
same,normalized growth,"locus YHR027C, strain rpn1, active compounds read low",0.997
same,normalized growth,"locus YHR030C, strain SLT2, active compounds read low",0.997 and 1.05
same,normalized growth,"locus YHR079C, strain IRE1 (second series), active compounds read low",0.999
same,normalized growth,"locus YHR079C, strain IRE1, active compounds read low",1.05
same,normalized growth,"locus YHR094C, strain hxt1, active compounds read low",0.999
same,normalized growth,"locus YHR129C, strain ARP1, active compounds read low",1
same,normalized growth,"locus YHR142W, strain chs7, active compounds read low",0.964
same,normalized growth,"locus YHR200W, strain rpn10, active compounds read low",0.992
same,normalized growth,"locus YIL066C, strain RNR3, active compounds read low",0.951
same,normalized growth,"locus YIL073C, strain SPO22, active compounds read low",0.967
same,normalized growth,"locus YIL125W, strain kgd1, active compounds read low",0.99
same,normalized growth,"locus YIR030C, strain dcg1, active compounds read low",0.993
same,normalized growth,"locus YJL092W, strain hpr5, active compounds read low",0.998
same,normalized growth,"locus YJL095W, strain BCK1 (second series), active compounds read low",0.865 (active)
same,normalized growth,"locus YJL095W, strain BCK1, active compounds read low",0.964 and 1.04
same,normalized growth,"locus YJL115W, strain asf1, active compounds read low",0.998
same,normalized growth,"locus YJL129C, strain trk1, active compounds read low",0.97
same,normalized growth,"locus YJL134W, strain LCB3, active compounds read low",1
same,normalized growth,"locus YJL154C, strain vps35, active compounds read low",1
same,normalized growth,"locus YJL164C, strain tpk1, active compounds read low",0.911 (active)
same,normalized growth,"locus YJL166W, strain qcr8, active compounds read low",0.884 (active)
same,normalized growth,"locus YJL168C, strain set2, active compounds read low",0.996
same,normalized growth,"locus YJL187C, strain SWE1 (second series), active compounds read low",1.01
same,normalized growth,"locus YJL187C, strain SWE1, active compounds read low",1.01
same,normalized growth,"locus YJR043C, strain POL32, active compounds read low",0.996
same,normalized growth,"locus YJR066W, strain TOR1, active compounds read low",0.99
